Compound activity from PubChem.
Luc counter: counter-screen: inhibitors of Kinase-Glo firefly luciferase; Q27757; Kinase-Glo luciferase, ATP luminescence, 8 min; Potency, µM (highest dose often 38.3 µM), for the others: top-dose activity change, negative = inhibition, actives largely listed as inhibitors; 200,000 tested, 0.28% active; AID 1379; note: % is set by controls: 0 for no effect and ±100 for the full control effect; nearly all actives have a fitted effect of over 60% in size
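Kinase-Glo luciferase light output from ATP and luciferin was measured with 10 uM ATP, within the enzyme's linear range. Buffer: 50 mM imidazole pH 7.2, 50 mM KCl, 7 mM MgCl2, 0.01% Tween 20, 0.05% BSA; luminescence read after 8 min at ambient temperature.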
NPC1 promoter act: NPC1 promoter activation; Huh7 NPC1 promoter luciferase reporter, 24 h; Potency, µM (highest dose often 9.22 µM), inactives show at the highest dose activation, usual class: activators; 320,000 tested, 2.4% active; note: % of control where 0% means no effect; nearly all actives have a fitted effect of over 60% in size
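Huh7 reporter cells (NPC1 promoter driving luciferase) are dosed with compound for 24 h at 37 °C, 5% CO2; luciferase detection reagent is then added and luminescence measured after 10 min at ambient temperature.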
FLuc modulator: inhibits or activates purified firefly luciferase, miR-21 counter-screen | P08659 | purified FLuc, Km substrates, luminescence inhibition | Potency, µM (doses to about 57.5 µM), for the others: at the top dose activity change, negative = inhibition, hits mostly inhibitors | 360,000 tested, 6.9% active;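 note: plate controls were vehicle for no effect and reference inhibitor for full effect; nearly all actives have a fitted effect of over 55% in size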
Target sequence (P08659 whole entry, looked up): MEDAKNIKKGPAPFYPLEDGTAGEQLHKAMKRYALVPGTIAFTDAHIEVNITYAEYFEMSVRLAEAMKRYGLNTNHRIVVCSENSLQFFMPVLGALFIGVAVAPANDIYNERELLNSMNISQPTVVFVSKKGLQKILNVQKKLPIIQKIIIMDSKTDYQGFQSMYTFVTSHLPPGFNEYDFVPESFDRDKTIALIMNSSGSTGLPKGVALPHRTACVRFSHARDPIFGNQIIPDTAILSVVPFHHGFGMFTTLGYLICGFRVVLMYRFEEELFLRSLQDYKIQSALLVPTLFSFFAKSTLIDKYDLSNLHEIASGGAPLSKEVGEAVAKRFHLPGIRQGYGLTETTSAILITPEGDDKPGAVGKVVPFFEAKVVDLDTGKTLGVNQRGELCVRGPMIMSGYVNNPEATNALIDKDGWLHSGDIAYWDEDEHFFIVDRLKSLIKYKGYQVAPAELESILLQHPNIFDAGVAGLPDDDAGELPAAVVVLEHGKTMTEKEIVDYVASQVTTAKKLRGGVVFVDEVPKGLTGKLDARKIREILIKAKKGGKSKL
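Purified P. pyralis luciferase, 10 nM final, with Km-level 10 uM D-luciferin and 10 uM ATP in 50 mM Tris acetate pH 7.5, 10 mM Mg acetate, 0.01% Tween-20, 0.05% BSA; 6-point qHTS titration about 60 µM downward; luminescence read.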
Rab9 prom act: Rab9 promoter activation | Huh7 Rab9 promoter-luciferase reporter, luminescence, 24 h | Potency, µM (highest dose often 9.22 µM), for inactives: top-dose activation, negative = inhibition, actives largely listed as activators | 320,000 tested, 2.8% active; note: % of control where 0% means no effect; nearly all actives have a fitted effect of over 60% in size
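Cell-based reporter: Huh7 stable for Rab9 promoter-driven luciferase, plated in reduced-serum medium with 10% FBS at 1500 cells/well, compound-treated 24 h at 37 °C, luminescence read after 10 min reagent.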
SMN2 splice enh: enhancers of SMN2 splice variant expression | 210,000 tested, 2.8% active | Potency, µM (highest dose often 46.1 µM), inactives show at the highest dose activity change, positive = activation, usual class: activators | HEK293 SMN2-luciferase splicing reporter, luminescence, 30-36 h | AID 1458; note: % of control where 0% means no effect; nearly all actives have a fitted effect of over 55% in size
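qHTS luciferase splicing reporter: luminescence rises when SMN2 exon 7 is included in transfected HEK293 cells. Compound exposure lasted 30-36 h at 37C, with 4.5 mM final sodium butyrate as control, followed by a ONE-Glo read.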
An asterisk follows results filed as active; ? = inconclusive; · = no result given; [ ] = remark or other dose. Shown are actives, neighbours in structure and some others; about 7.3% of the full set was active somewhere. Calls come from the whole dose curve; as a rule, active = well fitted curve in the direction sought with a large enough effect; inconclusive = small, poorly fitted or top-dose-only effect, or another doubt; inactive = no such curve, though single readings can be large; an effect the other way counts as inactive or inconclusive. Potency is the fitted concentration of half-maximal effect.

SMILES	Luc counter	NPC1 promoter act	FLuc modulator	Rab9 prom act	SMN2 splice enh
Cc1ccccc1C(=O)OCCN1CCOCC1	-3%	-3%	0%	1%	-4%
COc1ccc(/C=C/c2nnc(NC(=O)c3ccco3)s2)cc1	·	-8%	2.7µM*	-2%	·
Brc1ccccc1-c1nnc(-c2cccnc2)o1	0%	?	15µM*	?	2%
COc1ccc(C(=O)N=c2sc3ccccc3n2C)cc1OC	-3%	2.5µM*	11µM*	2.2µM*	18µM*
COCc1cc(C)nc(SCC(=O)Nc2cccc(C)c2C)c1C#N	3%	-2%	-2%	-3%	-24%
COc1ccccc1NC(=O)Cn1c(=O)n(Cc2nc(C)no2)c(=O)c2cc3c(cc21)OCO3	·	·	-7%	·	·
COC(=O)COc1ccc2c(=O)c(-c3ccccc3)coc2c1	·	3%	17µM*	1%	·
Cn1c(SCC(=O)Nc2ccccc2Cl)nnc1C1CC1	·	2%	-3%	0%	·
CSc1ccc(C(=O)N2CCc3ccc(NC(=O)c4ccccn4)cc3C2)cc1	·	?	19µM*	?	·
CCOC(=O)c1cnn2c(N)c(C#N)cnc12	2%	4%	7%	-2%	19%
CCc1ccc(C2N3CC4(C)CN2CC(c2ccccc2)(C3)C4=O)cc1 (stereo unspecified)	·	·	7%	·	-11%
C/C(=N/OC(=O)c1cccc(Cl)c1)c1nccs1	-13%	4%	2.1µM*	1%	-4%
COC(=O)[C@@H]1[C@@H]2C[C@H]3c4[nH]c5ccccc5c4CCN3C[C@@H]2CC[C@@H]1OS(=O)(=O)O	-3%[7.66 µM]	·	·	·	1%[9.22 µM]
COc1ccc(C(=O)Nc2cccc(NC(=O)c3cccs3)c2)cc1	·	18%	9.5µM*	19%	·
CC(=O)Oc1ccc2c(c1)O/C(=C\c1ccncc1)C2=O	·	-3%	?	1%	·
Cc1cc(Cl)c(S(=O)(=O)N/N=C/c2ccc3c(c2)OCO3)c(Cl)c1	-6%	16%	15µM*	12%	?
Nc1nn2cc(-c3ccccc3)nc2c2ccccc12	?	?	1.9µM*	3.2µM*	4.5µM*
COC(=O)CCC(=O)c1oc2ccc(Br)cc2c1N	0%	21%	7.6µM*	19%	11%
CCOC(=O)N1CCN(C(=O)c2cc(-c3ccncc3)nc3ccccc23)CC1	·	-19%	2%	-14%	·
CCCc1ccc2oc(C(=O)NCCN3CCCC(O)C3)c(C)c2c1 (stereo unspecified)	·	15%	?	9%	·
Cc1ccc(C)c(S(=O)(=O)c2nnn3c2nc(NCc2ccc4c(c2)OCO4)c2sccc23)c1	·	·	-19%	·	·
C/C=C/c1ccc(OCCOc2cc(C=O)ccc2OC)c(OC)c1	0%	12%	13µM*	8%	16µM*
CCC(=O)Nc1cccc(NC(=S)NC(=O)c2cc3ccccc3o2)c1	-6%	1.1µM*	0.6µM*	1.1µM*	2.8µM*
Cc1ccc(CO)cc1	·	·	·	·	-1%
O=C(NC1=NCCS1)c1csc2ccccc12	-17%	2.2µM*	-27%[2.3 µM]	1.6µM*	11µM*
SMILES	Luc counter	NPC1 promoter act	FLuc modulator	Rab9 prom act	SMN2 splice enh
COc1ccc(OC)c(Nc2nn3c(=O)c4ccccc4nc3s2)c1	·	·	-4%	·	·
COc1ccc(C(=O)NCc2ccc3c(c2)CCN3C(=O)c2cccc(C)c2)cc1OC	·	·	-17%	·	·
CCc1cccc(C)c1NC(=O)c1cn2c3c(ccc(Cl)c3c1=O)OC(C)C2 (stereo unspecified)	·	·	11%	·	·
c1ccc(-c2onc3cc4c(cc23)OCCO4)cc1	-10%	?	-10%[2.3 µM]	3.2µM*	35µM*
Cc1cc(N2CCC(C)CC2)nc2cccc(O)c12	-5%	4%	24µM*	4%	-24%
O=C(Nc1cccc(-c2nc3ncccc3o2)c1)c1ccc(-c2cccc(Cl)c2Cl)o1	·	·	-11%	·	-17%
Cc1coc2c1c(C)cc1oc(=O)cc(C)c12	·	·	-6%	·	7%
CCOc1ccccc1NS(=O)(=O)c1ccc(N2CCCCS2(=O)=O)cc1	·	·	-7%	·	·
CCCN(c1ccccc1CC)S(=O)(=O)c1ccc2c(c1)CC(C)N2C(=O)C1CC1 (stereo unspecified)	·	·	-9%	·	·
C/C(=N\N1C(=O)c2ccccc2C1=O)c1cccc([N+](=O)[O-])c1	-1%	-1%	17µM*	1%	13%
OC(COc1ccc2cc(Br)ccc2c1)CN1CCCC1 (stereo unspecified)	-2%	10%	12µM*	14%	6%
O=C(Sc1cccc2cccnc12)c1ccc(F)cc1	2%	-49%	-20%	-47%	-65%
C=Cc1ccc(CN2C(=O)c3ccccc3Sc3ccc(C(=O)OCc4ccco4)cc32)cc1	·	·	3%	·	·
Cc1cc2oc(C(=O)N(Cc3ccccc3F)C3CCS(=O)(=O)C3)c(C)c2cc1Cl (stereo unspecified)	·	·	6%	·	-24%
CCC(=O)Nc1cccc(NC(=S)NC(=O)c2cccc(C)c2)c1	1%	3.2µM*	?	1.6µM*	11µM*
Oc1cccc(Nc2nc(O)c(/C=C3\C=Nc4ccccc43)s2)c1	·	3%	21µM*	7%	·
O=C(CCN1C(=O)/C(=C\c2ccccc2F)SC1=S)Nc1ccc(C(=O)O)c(O)c1	·	-4%	5.4µM*	1%	·
COc1ccc(-n2c(-c3ccco3)nc3c(cnn3-c3ccccc3Cl)c2=O)cc1	·	·	-8%	·	-8%
Cc1c(C(=O)NCc2ccc3c(c2)OCO3)oc2ccc(Br)cc12	-4%	0%	-16%	1%	-10%
COC(=O)c1ccccc1NC(=O)c1ccc(-c2ccc(Br)cc2)o1	-1%	10%	-7%	0.79µM*	28%
Cc1ccc(-c2nn(-c3ccccc3)cc2C(=O)O)o1	-2%	1%	?	19%	2%
O=C(Nc1nc(-c2ccc3c(c2)OCCO3)cs1)C1CCCC1	-1%	?	7.6µM*	2.2µM*	11µM*
CCn1cc(Br)c(C(=O)Nc2cccc(Cl)c2)n1	1%	4µM*	?	2µM*	11µM*
CCOC(=O)N1N=C(c2ccccc2)CC1(O)C(C)(F)F (stereo unspecified)	-1%	-4%	6%	-5%	8%
NS(=O)(=O)c1cccc(NC(=O)c2ccc3nc[nH]c3c2)c1	·	-5%	19µM*	-6%	·
